Screening results from PubChem BioAssay.
tim23-1 inh = growth inhibitors of tim23-1 mutant yeast. S. cerevisiae tim23-1 growth, BacTiter-Glo luminescence, 24 h. inhibition, % at 20 µM. 1.3% of 330,000 active;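 active = growth inhibition of the mutant yeast at or above 50%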;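 also: temperature-sensitive mutant grown at 25 °C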
V-ATPase pHluor = yeast V-ATPase proton transport regulation by pHLuorin; S. cerevisiae, pHLuorin cytosolic pH fluorescence; response, % at 10 µM; 0.37% of 350,000 active; AID 504577; in the data active = response mostly above about 7.3%, no sharp cut-off; inactive = mostly below about 5.4%; also: actives read high
tim10-1 inh = growth inhibitors of tim10-1 mutant yeast | inhibition, % at 20 µM | 2.2% of 330,000 active | S. cerevisiae tim10-1 ts strain growth, BacTiter-Glo, 24 h;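 active = inhibition of at least 40%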;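 also: mutant grown at 25 °C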
PfHsp90 set2 = inhibits growth of yeast expressing Plasmodium falciparum Hsp90. inhibition, % at 9.4 µM. S. cerevisiae expressing PfHsp90, BacTiter-Glo ATP, 48 h; yeast lacking PDR1 and PDR3 efflux regulators. 0.32% of 310,000 active;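 active = every replicate shows inhibition above about 80%, whatever the replicate mean, limit read from the data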
TIM10 inh = inhibits growth of TIM10 yeast strain; S. cerevisiae TIM10 strain growth, BacTiter-Glo luminescence, 24 h; inhibition, % at 10 µM; 1.4% of 330,000 active; AID 463195;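 active = inhibition of 40% or more at the single tested concentration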;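 also: wild-type TIM10 isogenic control strain grown at permissive 25 °C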
tim23-1 confirm = confirmation of tim23-1 mutant yeast growth inhibitors | inhibition, % at 20 µM | S. cerevisiae tim23-1 growth, BacTiter-Glo luminescence, 24 h | 83% of 4,400 active | shares compounds with tim23-1 inh;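 active = inhibition above about 39% in either of two replicate wells at 20 µM, limit read from the data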;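 also: temperature-sensitive tim23-1 mutant grown at 25 °C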
A number is an active result; i = inactive; nt = no result shown. Most compounds without a hit are left out; they make up all but 3.7% or so of the library.

SMILES | tim23-1 inh | V-ATPase pHluor | tim10-1 inh | PfHsp90 set2 | TIM10 inh | tim23-1 confirm
CCOc1ccccc1NC(=S)NC(=O)c1ccco1 | 54 | i | i | i | i | i
CSC1=NSC2=NC(=O)/C(=C/c3coc4ccccc4c3=O)C(=N)N12 | nt | i | nt | i | nt | nt
O=Cc1cccnc1SCc1ccccc1 | 57 | i | i | i | i | 61
N/C(Cc1ccc(Cl)c(Cl)c1)=N\OC(=O)c1ccc(Br)o1 | 76.7 | i | i | 94.6 | i | 80.2
CCOc1ccc2nc(SC3CC(=O)N(c4ccc(OC)cc4)C3=O)sc2c1 (stereo not given) | i | i | i | nt | i | nt
CSc1ccc(/C=C(\C#N)C(=O)NC2CCCCC2)cc1 | i | i | i | i | i | 50.8
O=C1C=C(c2cccc(Cl)c2O)C[C@@H](c2ccc(Cl)cc2)C1 | 56.7 | i | i | i | i | 39.9
Cc1ccc(/C=N/NC(=O)c2csc3c2CCCC3)cc1 | 63 | i | i | nt | i | 59
CC1(C)c2cc(Cl)ccc2-n2c1cc(O)c(-c1ccccc1)c2=O | 61.7 | i | i | i | i | 57.5
CC(C)Cn1cnc2c(c(-c3ccccc3)c(-c3ccccc3)n2Cc2ccco2)c1=N | 75.6 | i | i | i | i | 40.7
O=C1SC(c2ccccc2)=C/C1=C\N1CCCCC1 | 62.8 | i | i | i | i | 38.8
COc1ccc(N=c2cc(-c3ccc(OC)cc3)oc3ccccc23)cc1 | 50.9 | i | i | i | i | 39.1
CC(C)C(=O)Nc1ncc(Cc2cccc(Cl)c2)s1 | 54.6 | i | i | i | i | 40.2
O=C(NC(=S)NCc1ccccc1)c1ccc(Br)o1 | 61 | i | i | i | i | i
O=C(NC(=S)Nc1ccc(O)cc1)c1cncc(Br)c1 | i | i | i | i | i | nt
Fc1cccc(-c2cc3nc4c(c(N5CCC6(CC5)OCCO6)n3n2)CCCC4)c1 | 52.5 | i | i | i | i | i
CCN1C(=O)/C(=C/c2nc3ccccc3c(=O)n2-c2ccc(C)cc2)c2ccccc21 | 52 | i | i | i | i | 41
COc1ccc(-c2[nH]n(-c3ccc([N+](=O)[O-])cc3)c(=O)c2C=NCc2ccc(F)cc2)cc1 | i | i | i | i | i | nt
CCC1Sc2ccc(S(=O)(=O)N3CCN(c4ccccc4)CC3)cc2NC1=O (stereo not given) | i | i | i | i | i | nt
Cc1nn2c(-c3ccccc3)ccnc2c1-c1ccccc1 | i | i | i | i | i | nt
CCCCc1c(O)nc(SCC(=O)Nc2ccc(OC)cc2)n(-c2ccc(C)c(C)c2)c1=O | nt | i | nt | nt | nt | nt
C=CCN1c2ccc(Br)cc2C(=O)CS1(=O)=O | 57.8 | i | i | nt | i | 54.5
C/C(=C\C=C(C#N)C#N)c1cc(C#N)c(N)o1 | i | i | i | i | i | nt
Cc1cccc(N/N=C/c2ccc(O)c(O)c2O)c1 | i | i | i | i | i | nt
Oc1ccc(C2C[C@H]3CC[C@@H]2C3)cc1O (stereo not given in full) | 52 | i | i | i | i | i
SMILES | tim23-1 inh | V-ATPase pHluor | tim10-1 inh | PfHsp90 set2 | TIM10 inh | tim23-1 confirm
CCCNC(=O)c1n[nH]c2c1CC(C(C)(C)CC)CC2 (stereo not given) | 57 | i | i | i | i | 58
O=C(NC(=S)Nc1ccc(F)c(Cl)c1)C1CC1 | 54 | i | i | i | i | i
O=C(NC(=S)NCc1ccccc1)C1CCCCC1 | 55 | i | i | i | i | i
Cc1ccn2cc(C(=O)Nc3ccccc3N3CCOCC3)nc2c1 | 55.8 | i | i | nt | i | 40.7
CCOc1ccc2nc(N3CCOCC3)nc(C)c2c1 | i | i | i | i | i | nt
CCOC(=O)c1c(-c2cc(OC)c(OC)c(OC)c2)csc1N | nt | i | nt | nt | nt | nt
O=C(O)c1ccc(N=Nc2c(O)[nH]c3ccccc23)cc1 | i | i | i | i | i | nt
COc1cc(C(=O)N2CCN(S(=O)(=O)c3ccc(C)cc3C)CC2)ccc1OCC(=O)N1CCOCC1 | i | i | i | i | i | nt
CCOC(=O)c1c(C=O)c2sc(C)cc2n1C | 53.0 | i | i | i | i | 45.2
CC1CCN(C(=O)C2CCN(S(=O)(=O)c3ccc(-n4cnnn4)cc3)CC2)CC1 | i | i | i | i | i | nt
O=C(O)Cc1ccc(N=Cc2c(O)ccc3ccccc23)cc1 | i | i | i | i | i | nt
Cc1ccc(/C=C2\SC(=S)N(c3c(C)n(C)n(-c4ccccc4)c3=O)C2=O)cc1 | i | i | i | i | i | nt
Cc1ccc(C(=O)CSc2nnnn2Cc2ccccc2)cc1C | 50.5 | i | i | i | i | 49.0
COC(=O)[C@H](C)N1C/C=C\COc2c(Cl)cc(Cl)cc2S1(=O)=O | i | i | i | i | i | nt
O=C([O-])c1cc(-c2ccccc2)cc(-c2ccccc2)[n+]1CCc1ccc(Cl)cc1 | nt | i | nt | i | nt | nt
O=C(CSc1ccccc1F)NCC(c1cccs1)N1CCOCC1 (stereo not given) | i | i | i | i | i | nt
COC(=O)c1cc(S(=O)(=O)Nc2cc(OC)cc(OC)c2)cn1C | i | i | i | i | i | nt
Cc1cc(=O)n2nc(-c3ccccc3)sc2n1 | i | i | i | i | i | nt
CC(C)Cn1c(N)c(C(=O)CSc2nnc(C3CC3)n2C2CC2)c(=O)n(C)c1=O | i | i | i | i | i | nt
CC(=O)c1ccc(NC(=S)N2CCCC2)cc1 | i | i | i | i | i | nt
O=C(N/N=C/c1cccs1)c1cc(-c2cccc3ccccc23)n[nH]1 | 50.6 | i | i | i | i | 48.0
CCN(CC)C(=O)[C@H]1C[C@H](CC(=O)NCCC2=CCCCC2)C(=O)N2CCc3c([nH]c4ccc(Cl)cc34)[C@]12C | 58.4 | i | i | i | i | i
O=C(c1cc(-c2ccc(O)cc2)on1)N1CCc2ccccc2C1 | 72 | i | i | i | i | 56
COC(=O)c1sccc1NC(=O)Nc1ccc(C)c(C)c1 | 60 | i | i | i | i | 49
Oc1oc(C=Nc2ccc(F)cc2F)c2ccccc12 | i | i | i | i | i | nt
SMILES | tim23-1 inh | V-ATPase pHluor | tim10-1 inh | PfHsp90 set2 | TIM10 inh | tim23-1 confirm
Cc1nnc(SCC(=O)c2c[nH]c3ccccc23)n1C1CC1 | i | i | i | i | i | nt
Oc1c(Cl)cc(CN2CCOCC2)c2cccnc12 | 50.5 | i | i | nt | i | i
COc1ccc(/C(N)=N/OC(=O)CCc2ccccc2)cc1OC | i | i | i | i | i | nt
Cc1nc2ccccc2c(=O)n1/N=C/c1ccccc1O | i | i | i | i | i | nt
COc1ccc(CNC(=O)N[C@@H](CC(C)C)C(=O)O)cc1OC | i | i | i | i | i | nt
COc1nn(-c2ccccc2)c(=O)c(Cl)c1Cl | 50.7 | i | i | i | i | i
Cc1ccc(C(=O)CCC(=O)Nc2ncccc2O)cc1 | 54.6 | i | i | nt | i | i
COc1ccc2nc(Nc3ccccc3)sc2c1 | 55.8 | i | i | i | i | i
